Abeta yeast res – qHTS for compounds that reverse cellular toxicity of Amyloid beta (A-beta) peptide in yeast: Primary Screen; yeast expressing A-beta42, growth rescue, OD600, 48 h; response scale: 0% DMSO, 100% iron-clioquinol control; Potency, µM (series often up to 46.1 µM), most hits filed as activators; actives 0.063% (n = 410,000); AID 1347071, 2019; also: nearly all actives have a fitted effect of over 55% in size
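Yeast A-beta toxicity model in growth medium with pinned compounds, 48 h at 30 C; growth read as absorbance at 600 nm. Normalized to FeCl3/clioquinol equimolar mix (positive) and DMSO (negative).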
uPA surface inh – qHTS for Inhibitors of Cell Surface uPA Generation. cell surface uPA generation assay, qHTS. actives 0.31% (n = 330,000). Potency, µM (series often up to 38.3 µM), usual class: inhibitors; active = well fitted inhibition curve with a large enough effect; inconclusive = small, poorly fitted or top-dose-only effect; inactive = no such curve, though single readings can be large or run the other way; tested in mouse RAW 264.7 cells; also: nearly all actives have a fitted effect of over 55% in size
FUS suppressor – qHTS for Suppressors of FUS Proteinopathy: Primary screen using FUS-linked yeast assay | S. cerevisiae FUS-expressing, growth rescue, OD600, 24 h | AID 1347120, 2019 | Potency, µM (top dose mostly 76.6 µM), hits mostly activators | actives 0.24% (n = 390,000); also: nearly all actives have a fitted effect of over 55% in size
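FUS-expressing yeast, raffinose-pregrown, induced in 2% galactose minimal medium at OD 0.005; compounds in a dilution series, 24hr at 30C. Growth restoration read as absorbance at 600 nm. CP55940 positive control, DMSO negative.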
BCR signal inh – qHTS Assay to Find Inhibitors of Chronic Active B-Cell Receptor Signaling; ABC-DLBCL IkBa-CBG/CBR reporter, luminescence ratio, 4 h; Potency, µM (doses to about 46.1 µM), usual class: inhibitors; actives 0.05% (n = 340,000); active = well fitted inhibition curve with a large enough effect in the signal ratio, with a control signal flat, not every such curve was filed as active; inconclusive = small, poorly fitted or top-dose-only effect, or effect the other way, or a change in a side signal; the % refers to the signal ratio
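Compounds up to 46 uM were incubated four hours with TMD8 cells whose green CBG68 luciferase is fused to IkappaBalpha; red CBR luminescence normalised the signal, and concentration-effect curves were fitted to fusion, red and ratio data.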
TDP43 rescue – qHTS of TDP-43 Inhibitors | TDP-43 expressing yeast growth rescue, BacTiter-Glo, 24 h | Potency, µM (series often up to 46.1 µM), most hits filed as activators | actives 1.8% (n = 410,000) | AID 652104, 2013; also: nearly all actives have a fitted effect of over 50% in size
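Readout is BacTiter-Glo luminescence of cell growth, so inhibitors register as activators. TDP-43-expressing yeast at OD600=0.02 in galactose medium, after raffinose pregrowth to mid-log, were incubated with compound for 24 hr at 30 deg C.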
aSyn rescue – qHTS of alpha-syn Inhibitors; Potency, µM (series often up to 46.1 µM), usual class: activators; actives 0.14% (n = 370,000); Yeast expressing alpha-synuclein, growth rescue, BacTiter-Glo, 24 h; AID 652106, 2013; also: nearly all actives have a fitted effect of over 65% in size
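Galactose-induced alpha-syn yeast (OD600=0.02, raffinose-pregrown) + pinned cpd, 24 hr, 30 deg C; growth by BacTiter-Glo luminescence. Growth restoration scores as activation.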
Large screens that a line does not name were inactive; ! = not confirmed by another sample. Compounds with a hit are over-represented: about 2.3% of the library has one in this group of screens. Unless noted, calls follow the shape of the dose curve; as a rule, active = well fitted curve in the direction sought with a large enough effect; inconclusive = small, poorly fitted or top-dose-only effect, or another doubt; inactive = no such curve, though single readings can be large; an effect the other way counts as inactive or inconclusive.

CC(=O)c1ccc(N2CCN(C(=O)Nc3ccc(C(C)C)cc3)CC2)cc1	TDP43 rescue 18µM!
O=C(Nc1nnc(-c2ccc3c(c2)CCCC3)o1)c1ccccc1Cl	uPA surface inh inconclusive, BCR signal inh inconclusive, TDP43 rescue 10µM, aSyn rescue inconclusive
COc1ccc([C@H]2CC(=O)C=C(c3cccc(Cl)c3)C2)cc1OC	TDP43 rescue 22.4µM
CCOC(=O)C1CCCN(S(=O)(=O)c2cc(-c3cc(C)no3)ccc2C)C1 (stereo unspecified)	FUS suppressor inconclusive, TDP43 rescue 35µM (no result: uPA surface inh, BCR signal inh, aSyn rescue)
COc1ccccc1N1CCN(S(=O)(=O)c2cn(C)nc2C)CC1	none
CCOC(=O)CSc1nnc(CNc2ccc(Cl)cc2)n1Cc1ccccc1	BCR signal inh inconclusive, TDP43 rescue 14.1µM, aSyn rescue inconclusive
CCOc1ccccc1OCC(=O)OC(C)C(=O)Nc1ncc(Cl)cc1Cl (stereo unspecified)	BCR signal inh inconclusive
COc1ccc2c(c1)[nH]c1c(Cl)ncnc12	BCR signal inh inconclusive, TDP43 rescue 11µM, aSyn rescue inconclusive
CC(C)c1nc2sc3c(=S)nc[nH]c3c2c2c1CCC2	BCR signal inh inconclusive, TDP43 rescue 15.8µM
O=C(c1noc2c1CCCCC2)N1CCN(c2ccc(Cl)cc2)CC1	none (no result: uPA surface inh, BCR signal inh, aSyn rescue)
COc1cc2nc(SCc3ccc(Cl)cc3Cl)n(Cc3cccs3)c(=N)c2cc1OC	BCR signal inh inconclusive, TDP43 rescue 25.1µM
Cc1ccc(Cl)cc1N1CCN(C(=O)c2noc(C)c2[N+](=O)[O-])CC1	uPA surface inh inconclusive, BCR signal inh inconclusive, TDP43 rescue 13µM
c1ccc(-c2nnc3sc(-c4ccncc4)nn23)cc1	none (no result: uPA surface inh)
ONC(=Nc1ccccc1)c1ccc(Cl)cc1	TDP43 rescue 12.6µM
CC[N+](CC)(CC)CCOc1ccc(/C=C/c2ccccc2)cc1	uPA surface inh inconclusive, TDP43 rescue 35µM
O=C1OCC(c2ccccc2)=C1c1ccccc1	TDP43 rescue 18µM (no result: uPA surface inh)
COc1cccc2sc(Nc3nnc(-c4ccc(F)cc4)o3)nc12	uPA surface inh 5.6µM, BCR signal inh inconclusive
CCc1cc(C(=O)N2CCN(c3ccccc3OC)CC2)sc1C	TDP43 rescue 13µM
Cn1nccc1-c1ccc(C(=O)NCc2ccc(Cl)cc2)c2occc12	FUS suppressor inconclusive, TDP43 rescue 22µM (no result: uPA surface inh, BCR signal inh)
Cc1ccc(-n2nnnc2SCC(=O)N2CCNC2=O)cc1C	none
NC(Cc1ccccc1)c1csc(NC(=O)Nc2ccccc2Oc2ccccc2)n1 (stereo unspecified)	FUS suppressor inconclusive (no result: uPA surface inh, BCR signal inh)
COc1ccc(/C=N/NC(=O)c2ccoc2C)cc1OC	BCR signal inh inconclusive
CCCCOCCCNC(=O)C[C@H]1C[C@@]2(C(=O)OC)C(=C[C@H](C3CCCC3)O[C@@H]2C)N(Cc2cccc3ccccc23)C1=O	FUS suppressor 8.91µM (no result: Abeta yeast res, uPA surface inh, BCR signal inh, TDP43 rescue, aSyn rescue)
COC(=O)C1OC(OC2CC[C@]3(C)C(CC[C@@]4(C)[C@@H]3CC=C3[C@@H]5CC(C)(C)CC[C@]5(C(=O)OC5OC(CO)C(O)C(O)C5O)CC[C@]34C)C2(C)C)C(O)C(O)C1O[C@H]1OCC(O)C(O)C1O (stereo partly specified)	FUS suppressor inconclusive, BCR signal inh inconclusive
O=c1[nH]c(-c2ccco2)nc2sc3c(c12)CCCC3	BCR signal inh inconclusive, TDP43 rescue 17.8µM (no result: FUS suppressor)
CC1=NN(/C(=N\c2nnc(C)s2)Nc2ccc(C)cc2)[C@H](c2ccc(C)cc2)S1	TDP43 rescue 12.6µM
Cc1ccc(S(=O)(=O)CC(=O)Nc2nc(-c3ccccc3)cs2)cc1	TDP43 rescue 10µM
COC(=O)c1[nH]nc2c1C(=O)N(C1CCCCC1)C2=O	BCR signal inh inconclusive
CCCCCN(C(=O)CCC(=O)OC(C)C(=O)NCc1ccccc1)c1c(N)n(CCCC)c(=O)[nH]c1=O (stereo unspecified)	none
O=c1c2ccccc2nnn1CCc1ccccc1	TDP43 rescue inconclusive (no result: uPA surface inh, BCR signal inh)
Cc1ccc(Nc2nc(-c3ccccc3)cs2)nc1	uPA surface inh 10µM, BCR signal inh inconclusive
Nc1ccc(NC(=O)c2cccc(C(=O)Nc3ccc(N)cc3Cl)c2)c(Cl)c1	FUS suppressor 11.2µM!
CCOC(=O)C1=CCN(S(=O)(=O)c2ccccc2F)C1c1ccc(Cl)cc1 (stereo unspecified)	TDP43 rescue 16µM (no result: uPA surface inh, BCR signal inh)
O=C(NNc1nc2ccccc2s1)c1ccc(F)cc1	BCR signal inh inconclusive, TDP43 rescue inconclusive (no result: FUS suppressor)
CC(=O)N/N=C/c1c(C)[nH]n(-c2ccccc2)c1=O	none
NC(N)=NC(N)=Nc1ccc(O)cc1	none
COc1ccccc1NC(=O)COc1ccc(-c2nn(C)c(=O)c3ccccc23)cc1	BCR signal inh inconclusive, TDP43 rescue 22.4µM!
O=C(/C=C/c1ccccc1)Nc1nc(-c2ccncc2)cs1	BCR signal inh inconclusive
Cc1ccc(C(=O)O/N=C(\c2ccccc2)c2cccnc2)cc1	TDP43 rescue 18µM
Cc1cc(C(=O)COC(=O)c2cccnc2Cl)c(C)n1CC1CCCO1 (stereo unspecified)	uPA surface inh 1.6µM, BCR signal inh inconclusive
COc1ccccc1C(=O)NNC1=C(C(=O)C(F)(F)F)CCC1	Abeta yeast res inconclusive, BCR signal inh inconclusive, aSyn rescue 3.55µM
COc1ccccc1/C=C/c1nc2ccccc2o1	none (no result: Abeta yeast res, uPA surface inh, FUS suppressor, BCR signal inh, TDP43 rescue)
Cc1ccc(NC(=O)c2cccs2)cc1	FUS suppressor 28µM, BCR signal inh inconclusive
CN(CC(=O)O)S(=O)(=O)c1ccc2c(c1)n(C)c(=O)c(=O)n2C	none
CCCCCCSc1cc(C)nc2ncnn12	TDP43 rescue 25.1µM
O=C(Nc1cccc(C(=O)O)c1)Nc1ccc2c(c1)OCO2	BCR signal inh inconclusive
Cc1[nH]n(-c2ccccc2)c(=O)c1/C=N/N1C(=O)c2ccc3c4c(ccc(c24)C1=O)CC3	Abeta yeast res 8.91µM, BCR signal inh inconclusive, TDP43 rescue 5.01µM, aSyn rescue 25.1µM
COc1ccc(NC(=O)COC(=O)C2=COCCO2)cc1OC	none
Clc1ccc(C2=Nn3c(nnc3-c3cc(-c4ccccc4)n[nH]3)SC2)cc1	BCR signal inh 5.17µM (no result: uPA surface inh)
COc1ccc(C)c2sc(N3CCN(C(=O)c4ccco4)CC3)nc12	TDP43 rescue 22.4µM (no result: uPA surface inh, aSyn rescue)
CCc1ccccc1OCC(=O)Nc1nc(-c2cccnc2)cs1	Abeta yeast res inconclusive, BCR signal inh inconclusive, TDP43 rescue 6.3µM, aSyn rescue inconclusive

Screens: PubChem BioAssay, National Center for Advancing Translational Sciences (NCATS)
